This is part of a sample that, as a whole, favours compounds with a hit. Of some 79,000 tested, about 15% had one in any assay. A number with no mark means an inactive call. Active and inactive are the calls of the source. Cut-off read from the data, not from the text of the source: active = growth inhibition above about 70%; inactive = the rest.
Tests used:
[1] = NCI Yeast Anticancer Drug Screen. Data for the rad50 strain (AID 155);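 note: 0% = growth of vehicle-only cultures of the same strain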; details: S. cerevisiae rad50 strain growth inhibition; at 50.0 µM; hits give high values
In short: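 Growth of the mutant yeast was measured after compound exposure and referenced to vehicle-treated cultures.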

[2] = NCI Yeast Anticancer Drug Screen. Data for the mec2-1 strain (AID 157); details: S. cerevisiae mec2-1 strain, at 50.0 µM, hits give high values
In short: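 Cells of the genetically defined mec2-1 yeast strain are incubated with test compound. Inhibition of growth is calculated against vehicle-treated controls.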

[3] = NCI Yeast Anticancer Drug Screen. Data for the sgs1 mgt1 strain (AID 161);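 note: 0% = growth of cultures given vehicle only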; details: S. cerevisiae sgs1 mgt1 strain, at 50.0 µM, hits give high values
In short: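 Genetically altered yeast, compound exposure, growth inhibition relative to vehicle.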

[4] = NCI Yeast Anticancer Drug Screen. Data for the cln2 rad14 strain (AID 165);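 note: 0% = growth equal to vehicle treated cultures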; details: S. cerevisiae cln2 rad14 strain, at 50.0 µM, hits give high values
In short: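 The screen exposed genetically defined yeast (cln2 rad14) to test compounds and scored growth inhibition relative to vehicle-treated controls.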

[5] = NCI Yeast Anticancer Drug Screen. Data for the bub3 strain (AID 167); details: S. cerevisiae bub3 mutant strain, at 50.0 µM, hits give high values
In short: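 Whole-cell yeast assay. The mutant strain was incubated with compounds, and growth inhibition was determined by comparison with vehicle-treated cells.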

[6] = NCI Yeast Anticancer Drug Screen. Data for the mlh1 rad18 strain (AID 175); details: S. cerevisiae mlh1 rad18 strain growth inhibition; at 50.0 µM; hits give high values
In short: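 Compound-treated yeast growth, normalised to vehicle controls. Strain bears defined DNA repair mutations.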

| Structure (SMILES) | growth inhibition [1] | growth inhibition [2] | growth inhibition [3] | growth inhibition [4] | growth inhibition [5] | growth inhibition [6] |
| --- | --- | --- | --- | --- | --- | --- |
| OCC1CCNCC1 | 22.1% | 12.1% | 0.1% | -1.15% | -3.2% | 32.2% |
| Cc1nc2c(sc3ccccc3n2C)c2nc3c(sc4ccccc4n3C)c(C)c12 | -3.95% | -4.2% | 1.45% | -24.4% | -2.6% | 15.1% |
| Cc1cc(N(CCC#N)CCC#N)ccc1/C(N=Nc1ccc([N+](=O)[O-])cc1)=N\NC(=O)c1cc(Cl)ccc1C(=O)c1ccccc1 | 9.3% | 3.15% | -15.7% | -4.25% | -22.4% | 7.7% |
| COC(=O)C(C(=O)C(=O)Nc1nc2ccc([N+](=O)[O-])cc2s1)c1nc2ccc(Cl)cc2[nH]c1=O (configuration not stated) | 10.3% | 17.5% | 21.4% | 26.8% | 15% | -3.1% |
| O=c1[nH]c2c(Cl)cccc2c2ccccc12 | 40.5% | 18.9% | -7.45% | -18.1% | -17.9% | 14.3% |
| CC(C)(C)c1ccc(Sc2cccc3c2C(=O)c2c(Cl)cccc2C3=O)cc1 | -11.3% | -4.1% | -27.1% | -8.1% | 0.55% | -0.85% |
| NC(CSS(=O)(=O)O)=NCCSS(=O)(=O)O | -20.4% | -12.4% | -3.45% | 7.45% | -2.4% | 3.95% |
| CN1CCC(c2ccccc2)(c2ccccc2)OC1c1ccccc1 (configuration not stated) | 1.65% | -12.2% | -7.85% | 1.35% | 8.85% | -18.2% |
| CCOC(=O)c1cnc(C)nc1Nc1ccccc1 | 5.75% | 11.4% | -0.8% | -21.4% | 0.9% | -23.7% |
| CC1(C#N)CC/C(=C\c2ccc3c(c2)OCO3)C(=O)C1 (configuration not stated) | 0.3% | 16.9% | 4.75% | -1.1% | -6.7% | -4.6% |
| COc1cc(CC2c3cccc(Oc4ccc(C)cc4)c3CCN2C)ccc1Oc1ccc(C)cc1 (configuration not stated) | 98% (active) | 98.2% (active) | 98.7% (active) | 96.5% (active) | 97.4% (active) | 98% (active) |
| O=C(O)CCSC1=NCCN1 | -32.8% | -44% | -26.1% | 16.6% | -42.9% | -10.6% |
| CC(=O)CC(=O)Nc1ccccc1C(C)C | 12.9% | 8.1% | 16.1% | 7.4% | -7.85% | -1.7% |
| O=C1c2ccccc2C(=O)c2c1cccc2S(=O)(=O)Nc1ccccc1 | -1.45% | 8.85% | 11.2% | -30.1% | 20.1% | -3.6% |
| CC(C)(C)OC(=O)Cn1ncn(NC(=O)Cc2ccccc2)c1=S | -27.6% | -23.9% | 1.05% | -37.2% | -33.5% | -15.7% |
| O=S(=O)(Nc1ccnn1-c1ccccc1)c1ccc(NC(=S)Nc2ccccc2)cc1 | 34.1% | 38.5% | 46% | 27.7% | 56.4% | 65.5% |
| CCCCCC(Oc1ccc(Cl)cc1Cl)C(=O)O (configuration not stated) | 96.7% (active) | 85.6% (active) | 97.5% (active) | 93% (active) | 91.2% (active) | 93.5% (active) |
| COc1ccc(C(=O)C(c2ccc(OC)cc2)C2(O)C(=O)Nc3ccc([N+](=O)[O-])cc32)cc1 (configuration not stated) | -7.65% | 1.95% | 6.2% | 18.5% | 5.65% | 1.4% |
| CC(C)(C)C(=O)C(Cc1ccccc1)C(=O)C(C)(C)C | 2.6% | -11.8% | 2.15% | 16.8% | 5.45% | -1.95% |

| Structure (SMILES) | growth inhibition [1] | growth inhibition [2] | growth inhibition [3] | growth inhibition [4] | growth inhibition [5] | growth inhibition [6] |
| --- | --- | --- | --- | --- | --- | --- |
| O=C1OC2(C(F)(F)F)Oc3ccccc3CN2C12CCCCC2 (configuration not stated) | 17.6% | 35% | 11.4% | 25.1% | 42.5% | 13.2% |
| CCCCCCC[CH2][Sn]1([CH2]CCCCCCC)[O]C(=O)c2cccnc2[O]1 | 27.4% | 7.3% | 13.2% | 10.3% | 17.2% | 19.8% |
| CCCC[Si]CCCC | 14.8% | 10% | 1.1% | 14.6% | 4.5% | 11.2% |
| Cc1c([N+](=O)[O-])ccn1C | -1.55% | 10.9% | -5.7% | 9.25% | 7.2% | -3.7% |
| NNc1c(F)c(F)c2c(F)c(F)c(F)c(F)c2c1F | 97.8% (active) | 96.5% (active) | 95.5% (active) | 94.5% (active) | 97.7% (active) | 97.5% (active) |
| CCCN1C(=O)CN(S(=O)(=O)c2ccc(Cl)cc2)C1=O | -1.1% | 4.05% | 3.6% | -8% | -1.25% | -46.9% |
| C#CCOCC12C=CC(O1)C1C(=O)OCC12 (configuration not stated) | -9.45% | 9.65% | -12.8% | 18.9% | 21% | 41.9% |
| CC1CNC2C(C)C3C(CC4C5CCC6CC(N=Cc7ccccc7O)CCC6(C)C5CCC43C)OC2(O)C1 (configuration not stated) | 25.8% | -6.2% | -4.3% | -3.95% | 0.3% | 0.55% |
| CC1c2c(ccc3ccccc23)CCC1CC1CCCc2ccc3ccccc3c21 (configuration not stated) | 45.6% | -6.15% | 4.7% | 2.2% | -1% | 17.7% |
| O=[N+]([O-])c1ccc(N/N=C2/CC(c3ccccc3)C(c3ccccc3)=C2Cl)c([N+](=O)[O-])c1 (configuration not stated) | 26.2% | 15.6% | 9.45% | 24.4% | -1.75% | 15.7% |
| COc1cc2c(cc1O)[C@@H]1Cc3c(cc(OC)c(OC)c3Oc3cc4c(cc3OC)CCN(C)[C@@H]4Cc3ccc(O)cc3)[C@H](C2)N1C | 14.9% | 8.75% | 0.15% | 12.1% | -10.4% | -56% |
| Nc1ccn([C@H]2CO[C@@H](CO)O2)c(=O)n1 | -53% | -46.4% | -18.7% | 0.75% | -14.7% | -22.2% |
| CC(=O)OCC1OC=CC(OC(C)=O)C1OC(C)=O (configuration not stated) | -23.1% | -18.8% | -8.55% | -5.85% | -25.8% | -7.5% |
| N#Cc1ccc(NN=NCCOCCCl)cc1 | 18.3% | 26.6% | 17.9% | 34.9% | 27.1% | 23.6% |
| COC(=O)/C(C)=C/C=C/C(C)C(O)C(C)C1OC(CC(OC)OC)C(C)C(O)C1C (configuration not stated) | 28.9% | 22.2% | 9.75% | 2.65% | 2.9% | 19.9% |
| COc1cc2ccnc([C@@H](OC(=O)c3ccccc3)c3ccc(OC)c(OC)c3OC)c2cc1OC | 10.4% | 9.25% | 40.9% | 6.25% | 0.05% | 52.4% |
| COc1ccc(OC(C)C(=O)O)c2c1CCCC2=O (configuration not stated) | 21.6% | 6.3% | -17.1% | 25.6% | 5.15% | 22.7% |
| COc1cc(/C=C2\N=C(C)N(n3c(-c4ccccc4)nc4ccccc4c3=O)C2=O)cc(OC)c1OC | -20.4% | 19.6% | 29.6% | 2.7% | 16.2% | 7.3% |
